An excerpt weighted towards active compounds, which were near 2.3% of everything screened.
GLD-1 TGE inh = GLD-1/TGE RNA complex disruptors, primary screen, biochemical, fluorescence polarization; purified GLD-1 + fluorescein TGE RNA; inhibition, % at 5.96 µM; 320,000 compounds, 0.44% hits;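 active = percent inhibition above a per-plate cutoff, the plate mean of test compounds plus 3 SD, cut at about 30% in these data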;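 note: 0% = DMSO wells with GLD-1 and probe and 100% = wells lacking GLD-1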
Target sequence (Q17339 whole entry, looked up): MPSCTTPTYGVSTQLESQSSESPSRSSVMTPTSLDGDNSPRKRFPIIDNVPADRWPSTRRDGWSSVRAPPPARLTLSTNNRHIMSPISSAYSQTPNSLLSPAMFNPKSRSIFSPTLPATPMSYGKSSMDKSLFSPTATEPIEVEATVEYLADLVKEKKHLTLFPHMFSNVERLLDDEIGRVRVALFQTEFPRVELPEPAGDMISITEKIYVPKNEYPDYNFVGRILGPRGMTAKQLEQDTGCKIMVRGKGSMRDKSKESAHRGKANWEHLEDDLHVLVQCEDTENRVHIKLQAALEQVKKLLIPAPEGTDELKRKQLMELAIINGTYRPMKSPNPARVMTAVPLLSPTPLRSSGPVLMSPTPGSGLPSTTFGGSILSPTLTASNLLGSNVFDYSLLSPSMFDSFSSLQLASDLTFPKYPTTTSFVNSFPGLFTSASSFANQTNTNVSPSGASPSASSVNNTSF
Bim-Mcl-1 = inhibitors of Bim peptide binding to Mcl-1, primary screen, biochemical, bead-based flow cytometry, multiplex; Induced myeloid leukemia cell differentiation protein Mcl-1 (Homo sapiens), Q07820; Bim peptide-Mcl-1 binding; inhibition, % at 10 µM; 190,000 compounds, 0.1% hits; in the data active = inhibition above about 40%;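 note: 0% = no compound tracer wells and 100% = peptide blocker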
Bcl-xL primary = inhibitors of human Bcl-xL, primary screen, biochemical, fluorescence polarization, HTS; Bcl-2-like protein 1 (Homo sapiens), Q07817; GST-Bcl-xL / FITC-Bim BH3 peptide fluorescence polarization; inhibition, % at 10.9 µM; 320,000 compounds, 0.7% hits; AID 2129, 2009;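 active = inhibition above the mean of all tested compounds plus 3 SD, cutoff set per campaign, cut at about 30% in these data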;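 note: 0% = DMSO wells and 100% = unlabeled Bim-BH3 peptide competitor; inhibitors lower millipolarization by displacing the labeled peptide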
Mcl1-Noxa inh = Mcl-1/Noxa binding inhibitors, primary screen, biochemical, TR-FRET, 1536-well. Induced myeloid leukemia cell differentiation protein Mcl-1 (Homo sapiens), Q07820. TR-FRET Mcl-1/Noxa peptide binding, 2 h. inhibition, % at 21.7 µM. 220,000 compounds, 1.5% hits;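 active = compounds that cut the protein-peptide binding signal by more than 50% relative to plate controls in a single-dose test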;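 note: His-tagged Mcl-1 with rhodamine Noxa BH3 peptide and terbium anti-His antibody; 0% = Mcl-1 plus Noxa peptide wells and 100% = peptide-only wells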
Mcl1 Bid PPI = Mcl-1/Bid binding inhibitors, primary screen, biochemical, TR-FRET, 1536-well | 220,000 compounds, 0.97% hits | TR-FRET Mcl-1/Bid-Dy647 peptide binding | AID 1021, 2008 | inhibition, % at 21.7 µM | Induced myeloid leukemia cell differentiation protein Mcl-1 (Homo sapiens), Q07820;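 active = compounds that cut the binding signal by more than half at the single screening dose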;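 note: His-tagged Mcl-1 with europium anti-His antibody binding Bid BH3 peptide; 0% = Mcl-1 plus peptide wells and 100% = peptide-only wells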
MCL1 BIM primary = inhibitors of MCL1 binding to BIM-BH3, primary screen, biochemical, fluorescence polarization; Induced myeloid leukemia cell differentiation protein Mcl-1 (Homo sapiens), Q07820; GST-MCL1 / FITC-Bim-BH3 fluorescence polarization; inhibition, % at 10.9 µM; 320,000 compounds, 0.68% hits; AID 2057, 2009;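 active = inhibition above the mean inhibition of all tested compounds plus 3 SD, set per campaign, cut at about 40% in these data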;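 note: 0% = DMSO wells and 100% = unlabeled Bim-BH3 peptide control; higher means more loss of mP so more displacement of Bim peptide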
* = called active by the depositor; x = no result given.

SMILES	GLD-1 TGE inh	Bim-Mcl-1	Bcl-xL primary	Mcl1-Noxa inh	Mcl1 Bid PPI	MCL1 BIM primary
CCOc1ccc(NC(=O)CN(C)CC(=O)Nc2ccc(Br)cc2F)cc1OCC	2	-1	0	11	-9	-2
COc1ccc(Cl)cc1Nc1nc(-c2sc(NC(=O)c3ccccc3)nc2C)cs1	2	-2	-6	32	70*	-16
CCN(CC)CCn1nc2c3c(cccc3c1=O)-c1ccccc1-2	0	-1	3	70*	-3	6
CCOc1ccccc1OC(=O)c1cc2ccccc2oc1=O	-3	0	4	5	3	1
Cc1ccccc1C(=O)O[C@H]1[C@H](Cc2ccccc2)NS(=O)(=O)[C@H]2CC3C=C[C@]12O3	2	x	x	x	x	x
CS(=O)(=O)C1=NSC2=NC(=O)/C(=C\c3cccn3-c3ccc(Cl)cc3)C(=N)N21	14	14	19	92*	-14	17
C/C=C/c1ccc(OCCCCn2cncn2)c(OC)c1	3	-2	0	23	57*	-3
OCCN1CCN(C(=S)Nc2ccccc2)CC1	1	1	3	8	-44	3
CC(NC(=O)CN(C)Cc1ccc(Br)cc1)c1ccccc1 (stereo not drawn)	3	x	-2	x	x	2
O=C(Nc1ccc([N+](=O)[O-])cc1)c1nc[nH]c1C(=O)NC1CCCCC1	6	-1	1	-14	-8	-3
CCS(=O)(=O)c1nn2c(N)c(/C=C3/C=CC(=O)C(OC)=C3)c(=O)nc2s1	-75	0	-16	58*	-42	-33
COc1cc(C)ccc1OCCOCCOc1cccc2ccc(C)nc12	7	0	4	17	-13	-7
Nc1ccc(-c2nc3ccc(C(=O)O)cc3s2)cc1	1	-12	7	57*	-37	12
CCCCCCCCCCCCCCCC[n+]1cccc2ccccc21	0	0	13	89*	91*	8
Cc1ccc(/C=C/C(=O)Nc2cc(=O)n(C)c(=O)n2C)o1	27	-1	33*	24	-62	37
Cc1cc(C)c(C#N)c(N2CCN(C(=O)C3COc4ccccc4O3)CC2)n1 (stereo not drawn)	3	x	-1	x	x	-4
CN(Cc1ccccc1)C(=O)C1CCN(Cc2ccc(F)cc2)CC1	1	-2	4	9	55*	7
COc1ccc2cc(C(=O)C3CCCN(C(=O)/C=C/c4ccccn4)C3)ccc2c1 (stereo not drawn)	-5	2	1	6	-10	-5
COc1ccccc1NC(=O)COc1ccc(/C=N/NC(=O)CSCc2cc(C)cc(C)c2)cc1	1	-5	-1	-40	57*	2
CCCOc1ccc(/C(O)=C2/C(=O)C(=O)N(CCCn3ccnc3)C2c2cccnc2)cc1 (stereo not drawn)	-9	x	-3	4	-127	-1
CCNC(=O)N1c2ccc(OCC)cc2C(C)=CC1(C)C	68*	29	48*	2	-26	45*
CCCn1c(O)c(N=NC(=O)CNC(=O)/C=C/c2ccc(OC)cc2)c2ccccc21	-4	x	7	x	x	2
O=C(N/N=C/c1cccnc1)c1cc2c(ccc3ccccc32)o1	5	0	-40	49	55*	-109
Cc1ccc(N2C(=O)C3C4C=CC(CC4)C3C2=O)cc1[N+](=O)[O-] (stereo not drawn)	1	x	-6	x	x	-4
CCOC(=O)c1cc(-c2ccccc2)n(CC(=O)N2CCCC2)c1C	4	-1	4	7	94*	2
SMILES	GLD-1 TGE inh	Bim-Mcl-1	Bcl-xL primary	Mcl1-Noxa inh	Mcl1 Bid PPI	MCL1 BIM primary
O=C(Cc1csc(Nc2nc(=S)[nH]c3ccccc23)n1)NCc1ccc(Cl)cc1	-4	2	8	4	56*	13
CCOC(=O)/C(C#N)=C\C1=C(N2CCOCC2)CC(C)(C)OC1	2	-1	2	5	-32	1
CCOc1ccccc1CNc1ccc(O)cc1	x	7	x	72*	-26	x
CCOC(=O)c1ccc(NC(=O)c2c(N)n(Cc3ccccc3)c(=O)[nH]c2=O)cc1	-6	x	2	x	x	8
COC(=O)c1ccc(CNC(=O)COC(=O)COc2ccc(OC)cc2)cc1	-2	-4	-4	1	1	-6
CN(C)CCCNCC(=O)Nc1ccccc1N1CCOCC1	3	-6	4	1	62*	-3
CCO[C@@H]1OC(C(=O)N2CCN(Cc3ccccc3)CC2)=C[C@H](C2CC2)[C@H]1CCCO	2	-3	5	42	87*	4
COc1ccc(C=C(c2nc3ccccc3s2)c2nc3ccccc3s2)cc1O	32*	0	11	-8	-65	-5
O=C(O)CNC(=O)/C(=C/c1ccco1)NC(=O)/C=C/c1ccccc1	13	5	17	15	-34	13
CCCCOc1ccc(C(=O)N/C(=C\c2cccc([N+](=O)[O-])c2)C(=O)OCCC)cc1	13	0	6	2	-27	10
COc1ccc2nc(NC(=O)Nc3cccc4ccccc34)sc2c1	-4	0	5	75*	-33	-3
CC1(C)CC(=O)/C(=C(/O)CCCN2C(=O)c3ccccc3C2=O)C(=NC(C)(C)C)C1	-4	1	-2	-15	-28	0
CC1(c2ccccc2)CC(C)(C)N2C(=O)C3(C(C#N)=C(N)Oc4cc(O)ccc43)c3cccc1c32 (stereo not drawn)	4	0	2	1	61*	-5
COc1cc2c(cc1OC)C(Nn1cnnc1)=NC1(CCCC1)C2	4	x	2	8	91*	-4
O=C(C=C1SCCS1)/C=C/c1ccco1	3	-3	14	42	-42	37
O=C(N/N=C/c1ccc([N+](=O)[O-])o1)c1cc2c(ccc3ccccc32)o1	x	3	x	38	88*	x
COc1ccc(OC)c(Nc2nc(-c3sc(NC(=O)c4ccccc4)nc3C)cs2)c1	-13	-1	-16	29	-18	-18
COc1ccc(-n2c(SCC(=O)O)nc3sc4c(c3c2=O)CCCC4)cc1	-1	x	1	x	x	-1
O=C(NCCC1=CCCCC1)c1cc(-c2ccncc2)nc2ccccc12	3	-2	5	19	-6	13
Cc1cc2nc(-c3ccc(NC(=O)C(C)C)cc3)oc2cc1C	-3	-1	3	6	73*	2
C[C@H]1CN([C@@H](C)CO)C(=O)c2cccc(NS(=O)(=O)c3ccc(F)cc3)c2O[C@H]1CN(C)S(=O)(=O)c1cn(C)cn1	-2	x	x	x	x	x

Screening results from PubChem.
